Where “and” joins values, the source holds several entries; their conditions need not be identical. Equal values may be shown once. The list shows a part of the results. Calls of active or inactive are those of the source. Cut-off read from the data, not from the text of the source, unless noted: active = inhibition above about 30%; inactive = the rest.
Key:
[1] = biological target: Nuclear receptor coactivator 3 (Homo sapiens) (UniProt Q9Y6Q9); experiment: NCOA3 GAL4-fusion reporter inhibition – cell-based, luminescence, quadruplicate, confirmation (AID 588792;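 active = mean inhibition over 43.08%, the solvent-only control mean plus 3 SD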;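 note: 0% = DMSO treated cells and 100% = gossypol at 36 µM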); details: HEK293 GAL4-SRC3 luciferase reporter, at 3.6 µM, active compounds read high
[2] = system: transactivating tegument protein VP16 (Human herpesvirus 1), Gal4-VP16 luciferase reporter; experiment: repression of VP16-driven luciferase reporter – cell-based, luminescence, high throughput, counter-screen for SRC3 inhibitor project (AID 588794); details: mammalian cells, at 3.6 µM, active compounds read high
[3] = biological target: Nuclear receptor coactivator 1 (Homo sapiens) (UniProt Q15788); experiment: NCOA1 GAL4-fusion reporter inhibition – cell-based, luminescence, quadruplicate, confirmation (AID 588820;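 active = mean inhibition above 46.68%, the untreated control wells mean plus 3 SD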;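 note: 0% = DMSO wells and 100% = gossypol 36 µM treated wells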); details: HEK293 GAL4-SRC1 luciferase reporter, at 3.6 µM, active compounds read high
Chain of Nuclear receptor coactivator 1 (Homo sapiens) (Q15788 whole entry, looked up, the tested form may be a part): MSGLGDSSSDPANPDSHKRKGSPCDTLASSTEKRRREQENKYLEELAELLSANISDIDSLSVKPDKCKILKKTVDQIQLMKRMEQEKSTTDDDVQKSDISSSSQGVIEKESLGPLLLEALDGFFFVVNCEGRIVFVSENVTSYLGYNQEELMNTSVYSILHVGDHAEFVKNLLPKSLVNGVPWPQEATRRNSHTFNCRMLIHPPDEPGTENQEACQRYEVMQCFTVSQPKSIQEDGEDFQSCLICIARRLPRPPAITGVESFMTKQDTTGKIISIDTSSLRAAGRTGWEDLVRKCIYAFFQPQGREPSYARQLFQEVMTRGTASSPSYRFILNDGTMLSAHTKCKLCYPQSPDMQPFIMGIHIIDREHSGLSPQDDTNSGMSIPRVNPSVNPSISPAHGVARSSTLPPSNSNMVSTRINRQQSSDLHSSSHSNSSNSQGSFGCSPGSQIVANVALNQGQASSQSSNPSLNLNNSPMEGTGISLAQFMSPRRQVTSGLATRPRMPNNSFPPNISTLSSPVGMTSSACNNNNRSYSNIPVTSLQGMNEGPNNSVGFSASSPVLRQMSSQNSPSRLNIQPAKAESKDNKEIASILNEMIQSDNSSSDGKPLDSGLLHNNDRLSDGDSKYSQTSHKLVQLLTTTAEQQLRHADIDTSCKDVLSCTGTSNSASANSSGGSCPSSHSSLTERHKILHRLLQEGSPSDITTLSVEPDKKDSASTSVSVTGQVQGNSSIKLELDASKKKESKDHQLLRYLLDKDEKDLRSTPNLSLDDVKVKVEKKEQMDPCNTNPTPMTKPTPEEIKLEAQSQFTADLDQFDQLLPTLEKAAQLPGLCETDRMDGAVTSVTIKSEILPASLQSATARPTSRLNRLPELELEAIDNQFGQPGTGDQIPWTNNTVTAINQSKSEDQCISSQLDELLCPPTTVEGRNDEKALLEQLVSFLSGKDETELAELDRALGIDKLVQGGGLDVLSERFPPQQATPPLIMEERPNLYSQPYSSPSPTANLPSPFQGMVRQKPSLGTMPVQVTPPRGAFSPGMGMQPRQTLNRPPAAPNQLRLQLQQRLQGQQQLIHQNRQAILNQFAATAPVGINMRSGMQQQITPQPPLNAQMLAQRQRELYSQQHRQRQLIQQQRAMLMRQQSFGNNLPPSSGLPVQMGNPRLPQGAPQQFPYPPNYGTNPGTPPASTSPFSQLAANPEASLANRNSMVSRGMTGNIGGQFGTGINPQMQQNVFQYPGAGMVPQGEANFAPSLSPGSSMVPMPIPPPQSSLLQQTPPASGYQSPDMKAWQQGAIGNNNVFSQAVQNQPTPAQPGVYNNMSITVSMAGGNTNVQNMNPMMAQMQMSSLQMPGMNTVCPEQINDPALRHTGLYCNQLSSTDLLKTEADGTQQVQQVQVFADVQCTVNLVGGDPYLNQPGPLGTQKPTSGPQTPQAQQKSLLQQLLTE

[4] = repression of VP16-driven luciferase reporter – cell-based, luminescence, high throughput, counter-screen for SRC1 inhibitor project (AID 588824; in the data active = inhibition above about 25%); details: cell-based VP16 transactivation luciferase luminescence; at 3.6 µM; active compounds read high
[5] = system: transactivating tegument protein VP16 (Human herpesvirus 1); experiment: compounds suppressing VP16-driven luciferase signal – cell-based, luminescence, single concentration, counter-screen for SRC2 inhibitor project (AID 652007; in the data active = inhibition above about 36%); details: cell-based VP16 transactivation luciferase reporter, at 8.9 µM, active compounds read high
[6] = biological target: Nuclear receptor coactivator 2 (Homo sapiens) (UniProt Q15596); experiment: inhibition of GAL4-SRC2 driven luciferase expression – cell-based, luminescence, HEK293, triplicate, confirmation (AID 652008;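 active = mean inhibition above 46.5%, the solvent-only control mean plus 3 SD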;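 note: 0% = DMSO-treated cells and 100% = Gossypol at 36 µM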); details: HEK293 GAL4-SRC2 luciferase reporter, at 8.9 µM, active compounds read high
Chain of Nuclear receptor coactivator 2 (Homo sapiens) (Q15596 whole entry, looked up, the tested form may be a part): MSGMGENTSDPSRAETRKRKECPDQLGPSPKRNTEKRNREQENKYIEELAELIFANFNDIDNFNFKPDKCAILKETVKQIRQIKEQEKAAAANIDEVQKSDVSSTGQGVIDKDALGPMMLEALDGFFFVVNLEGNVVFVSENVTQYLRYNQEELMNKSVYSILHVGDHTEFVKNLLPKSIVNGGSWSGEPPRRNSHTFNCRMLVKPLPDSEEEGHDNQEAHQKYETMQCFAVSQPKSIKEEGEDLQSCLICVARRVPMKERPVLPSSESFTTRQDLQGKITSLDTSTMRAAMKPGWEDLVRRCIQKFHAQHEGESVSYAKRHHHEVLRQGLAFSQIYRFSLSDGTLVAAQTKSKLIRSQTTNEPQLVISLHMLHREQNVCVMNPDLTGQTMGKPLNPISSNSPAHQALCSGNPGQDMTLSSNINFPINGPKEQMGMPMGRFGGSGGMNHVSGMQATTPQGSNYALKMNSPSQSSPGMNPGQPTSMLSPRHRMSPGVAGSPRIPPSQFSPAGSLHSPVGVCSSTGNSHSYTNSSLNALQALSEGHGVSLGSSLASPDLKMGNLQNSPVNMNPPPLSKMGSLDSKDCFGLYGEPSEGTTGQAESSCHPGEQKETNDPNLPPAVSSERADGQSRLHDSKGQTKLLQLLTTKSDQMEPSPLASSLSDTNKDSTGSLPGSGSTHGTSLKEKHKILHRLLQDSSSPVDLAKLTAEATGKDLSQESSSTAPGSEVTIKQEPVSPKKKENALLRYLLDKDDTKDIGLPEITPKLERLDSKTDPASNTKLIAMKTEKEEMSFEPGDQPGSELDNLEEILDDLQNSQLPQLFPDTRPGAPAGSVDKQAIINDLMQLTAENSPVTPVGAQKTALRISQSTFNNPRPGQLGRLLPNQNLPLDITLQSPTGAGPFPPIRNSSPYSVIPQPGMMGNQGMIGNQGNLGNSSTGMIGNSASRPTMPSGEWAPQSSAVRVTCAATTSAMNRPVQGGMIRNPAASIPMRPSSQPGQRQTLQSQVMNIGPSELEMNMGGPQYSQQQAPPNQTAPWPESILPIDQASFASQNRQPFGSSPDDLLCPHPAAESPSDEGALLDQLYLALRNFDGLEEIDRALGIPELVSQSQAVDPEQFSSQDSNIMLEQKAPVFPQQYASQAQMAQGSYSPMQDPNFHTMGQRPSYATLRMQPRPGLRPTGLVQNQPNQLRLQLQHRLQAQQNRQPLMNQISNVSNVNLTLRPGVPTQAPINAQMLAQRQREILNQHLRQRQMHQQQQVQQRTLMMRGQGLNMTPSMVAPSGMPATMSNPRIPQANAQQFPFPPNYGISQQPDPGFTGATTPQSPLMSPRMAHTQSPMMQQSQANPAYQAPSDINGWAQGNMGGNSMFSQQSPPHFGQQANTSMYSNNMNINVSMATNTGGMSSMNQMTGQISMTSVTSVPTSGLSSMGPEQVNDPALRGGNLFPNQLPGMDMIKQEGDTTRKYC

[7] = VP16-driven transactivation reporter suppression – cell-based, luminescence, HEK293, counter-screen for COUP-TFII antagonist project (AID 687007; in the data active = inhibition above about 13%); details: HEK293 Gal4-VP16 luciferase reporter, at 8.5 µM, active compounds read high
[8] = biological target: COUP transcription factor 2 (Homo sapiens) (UniProt P24468); experiment: retest of COUP-TFII reporter suppressors – cell-based, luciferase reporter, HEK293, triplicate, confirmation (AID 687008;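 active = mean inhibition over three repeats above a set limit taken from the earlier primary screen, cut at about 38% in these data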;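 note: 100% = cells given the luciferase reporter alone without the COUP-TF2 vector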); details: HEK293 NGFI-A luciferase reporter, luminescence; at 8.5 µM; active compounds read high
Chain of COUP transcription factor 2 (Homo sapiens) (P24468 whole entry, looked up): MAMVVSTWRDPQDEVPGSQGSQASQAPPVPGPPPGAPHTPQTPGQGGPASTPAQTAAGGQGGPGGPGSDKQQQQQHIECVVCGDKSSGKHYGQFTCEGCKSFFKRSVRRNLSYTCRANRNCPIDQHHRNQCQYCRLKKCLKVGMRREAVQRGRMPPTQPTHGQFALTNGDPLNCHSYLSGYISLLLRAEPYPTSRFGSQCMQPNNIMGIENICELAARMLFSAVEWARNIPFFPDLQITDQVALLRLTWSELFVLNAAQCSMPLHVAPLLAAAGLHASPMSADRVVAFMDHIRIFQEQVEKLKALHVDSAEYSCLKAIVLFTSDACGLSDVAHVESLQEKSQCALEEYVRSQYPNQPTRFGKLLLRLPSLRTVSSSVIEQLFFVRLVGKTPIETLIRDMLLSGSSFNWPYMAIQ

[9] = biological target: Photoreceptor-specific nuclear receptor (Homo sapiens) (UniProt Q9Y5X4); experiment: retest of NR2E3-NCOR disrupting agonists – cell-based, luminescence, CHO-S two-hybrid, confirmation (AID 624378;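 active = average inhibition above a cutoff equal to the mean inhibition of all tested compounds plus one SD, cut at about 70% in these data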;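 note: 0% = DMSO in NR2E3 cells and 100% = DMSO in cells lacking NR2E3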); details: CHO-S mammalian two-hybrid NR2E3-NCOR, luciferase luminescence; at 3.98 µM; active compounds read high
Chain of Photoreceptor-specific nuclear receptor (Homo sapiens) (Q9Y5X4 whole entry, looked up): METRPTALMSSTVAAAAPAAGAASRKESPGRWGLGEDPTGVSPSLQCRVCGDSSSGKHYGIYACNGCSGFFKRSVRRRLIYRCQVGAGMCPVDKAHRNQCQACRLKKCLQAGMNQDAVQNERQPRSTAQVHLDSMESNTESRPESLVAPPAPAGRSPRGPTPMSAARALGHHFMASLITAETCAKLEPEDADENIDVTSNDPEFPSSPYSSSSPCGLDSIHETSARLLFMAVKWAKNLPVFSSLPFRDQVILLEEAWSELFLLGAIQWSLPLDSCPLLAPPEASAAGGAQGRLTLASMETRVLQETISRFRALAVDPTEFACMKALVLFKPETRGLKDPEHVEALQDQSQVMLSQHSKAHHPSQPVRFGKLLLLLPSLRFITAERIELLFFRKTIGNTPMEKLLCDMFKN

[10] = nonselective effects on VP16 transactivation – cell-based, luminescence, CHO-S, high throughput, counter-screen for NR2E3 agonist project, confirmation (AID 624379;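 active = mean inhibition above a cutoff equal to the average over all tested compounds plus one standard deviation, cut at about 70% in these data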;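 note: 0% = DMSO with VP16-transfected cells and 100% = DMSO with cells lacking VP16; higher means less reporter light so more repression of VP16 activity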); details: CHO-S GAL4-VP16 luciferase reporter, at 3.98 µM, active compounds read high
[11] = StAR promoter reporter inhibitors, counter-screen for LRH-1 inverse agonist project, cell-based, luminescence, high throughput (AID 651611; in the data active = inhibition above about 28%); details: StAR promoter luciferase reporter counterscreen, at 3.6 µM, active compounds read high
[12] = biological target: Nuclear receptor subfamily 5 group A member 2 (Homo sapiens) (UniProt O00482); experiment: NR5A2 activity suppression in reporter cells – cell-based, luminescence, confirmation (AID 651613; in the data active = inhibition above about 42%;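 note: HEK293T cells co-transfected with LRH-1 and StAR promoter luciferase reporter; 0% = vehicle wells and 100% = parental cells lacking receptor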); details: cell-based LRH-1 luciferase reporter, inverse agonism; at 3.6 µM; active compounds read high
Chain of Nuclear receptor subfamily 5 group A member 2 (Homo sapiens) (O00482 whole entry, looked up): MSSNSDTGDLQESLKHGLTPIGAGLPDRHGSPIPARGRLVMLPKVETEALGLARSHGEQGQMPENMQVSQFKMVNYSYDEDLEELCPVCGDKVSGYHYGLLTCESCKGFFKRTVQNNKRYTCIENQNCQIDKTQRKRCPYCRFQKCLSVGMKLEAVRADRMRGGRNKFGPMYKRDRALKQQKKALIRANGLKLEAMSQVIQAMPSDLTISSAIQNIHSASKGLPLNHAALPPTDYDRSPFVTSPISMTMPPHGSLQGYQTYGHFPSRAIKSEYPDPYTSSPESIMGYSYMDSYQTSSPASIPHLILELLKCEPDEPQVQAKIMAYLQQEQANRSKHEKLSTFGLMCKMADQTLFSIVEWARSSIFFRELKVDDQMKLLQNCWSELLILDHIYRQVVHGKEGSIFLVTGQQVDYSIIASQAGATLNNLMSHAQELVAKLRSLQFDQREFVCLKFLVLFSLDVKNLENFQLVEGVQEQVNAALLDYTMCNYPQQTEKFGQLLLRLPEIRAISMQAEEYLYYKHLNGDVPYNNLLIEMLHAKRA

[13] = biological target: Steroidogenic factor 1 (Homo sapiens) (UniProt Q13285); experiment: inverse agonism at SF1 nuclear receptor – cell-based, luminescence, high throughput, counter-screen for LRH-1 inverse agonist project (AID 651614; in the data active = inhibition above about 44%;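 note: cells cotransfected with StAR promoter reporter and SF1 expression vector; 0% = vehicle on cells with receptor and 100% = vehicle on cells lacking receptor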); details: cell-based SF1 luciferase reporter, at 3.6 µM, active compounds read high
Chain of Steroidogenic factor 1 (Homo sapiens) (Q13285 whole entry, looked up, the tested form may be a part): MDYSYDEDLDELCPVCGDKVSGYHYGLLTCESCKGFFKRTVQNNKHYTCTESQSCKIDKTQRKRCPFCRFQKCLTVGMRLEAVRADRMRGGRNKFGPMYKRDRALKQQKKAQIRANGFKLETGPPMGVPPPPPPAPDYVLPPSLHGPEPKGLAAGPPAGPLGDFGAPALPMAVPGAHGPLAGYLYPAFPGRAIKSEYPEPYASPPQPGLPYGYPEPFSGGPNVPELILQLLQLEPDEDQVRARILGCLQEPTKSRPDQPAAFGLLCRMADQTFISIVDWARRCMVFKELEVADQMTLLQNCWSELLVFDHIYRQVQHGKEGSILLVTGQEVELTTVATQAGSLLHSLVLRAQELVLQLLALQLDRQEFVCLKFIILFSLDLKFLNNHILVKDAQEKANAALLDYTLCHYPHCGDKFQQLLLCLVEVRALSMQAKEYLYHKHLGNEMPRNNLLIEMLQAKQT

[14] = compounds suppressing VP16-driven luciferase signal – cell-based, luminescence, high throughput, counter-screen for LRH-1 inverse agonist project (AID 651615; in the data active = inhibition above about 33%); details: Gal4-VP16 luciferase reporter cells, at 3.6 µM, active compounds read high

Measured: inhibition

CN(Cc1nccs1)C(=O)c1cc(COc2cccc3cnccc23)on1
active: [2] 36.1% | [4] 34.7% | [6] 51.8%
inactive: [1] 27.5% | [3] 19.8% | [5] 16.6%

O=C(CCl)N1N=C(c2ccco2)CC1c1ccco1 (stereo not drawn)
inactive: [2] 12.5% | [3] 32.7% | [4] 4.7%
active: [1] 59.1% | [5] 36.6% | [6] 67.9%

Nc1ncccc1C(=O)OCC(=O)N1CCN(S(=O)(=O)c2ccc(Cl)cc2)CC1
inactive: [1] 32.3% | [2] 22.3% | [3] 23.2% | [4] 20.6% | [5] -4.99% | [6] 25.8%

COc1cc(SC)ccc1C(=O)Nc1nc(C)cs1
inactive: [1] 15.6% | [2] 15.1% | [3] -68.3% | [4] 14.8%
active: [5] 50.1% | [6] 75.4% | [7] 46.4% | [8] 69.1%

CCN(c1ccc(OC)cc1)c1ncnc2nc[nH]c12
active: [1] 66.8% | [2] 45.6% | [3] 67.2% | [4] 48.6%
inactive: [5] -3.42% | [6] 45.7%

O=C(N/N=C/c1cc(Br)ccc1O)C(c1ccncc1)N1CCOCC1 (stereo not drawn)
inactive: [1] 19.3% | [2] 20.1% | [3] 19.4% | [4] 10.6% | [5] 11.5% | [6] 10.1%

COc1ccc(N(C(=O)CCl)C(C(=O)NC2CCCCC2)c2cccnc2)cc1 (stereo not drawn)
inactive: [3] 38.8%
active: [1] 75.7% | [2] 56.5% | [4] 51.5% | [5] 68.8% | [6] 69%

C=CCn1c(C)cc(C2=NNC(=NC(C)(C)C)SC2)c1C
inactive: [1] 28.8% | [3] -25.9% | [4] -16.9% | [5] 17.8%
active: [2] 33.7% | [6] 63%

CCn1c(Oc2ccccc2C)nc2c1c(=O)n(C)c(=O)n2C
active: [1] 51.9% | [2] 34.7% | [3] 51.5% | [4] 30.6%
inactive: [5] 14.5% | [6] 40.9%

Clc1ccccc1C1=Nn2c(nnc2-c2ccncc2)SC1
inactive: [5] 7.16% | [6] 46%
active: [1] 78.3% | [2] 52.6% | [3] 73.9% | [4] 55.2%

CC(C)(C)C(=O)Nc1ccc(N=Nc2ccccc2)cc1
inactive: [2] 28.6% | [3] -19.6% | [4] -23.9%
active: [1] 69.1% | [5] 54.7% | [6] 66%

COCCNc1nc(Oc2cncc(Cl)c2)c2sccc2n1
active: [2] 29.7% | [4] 32.8%
inactive: [1] 42.1% | [3] 44.3% | [5] 16.6% | [6] 45.5%

Cc1csc(SCC(=O)Nc2cccc3nsnc23)n1
active: [1] 66.3% | [2] 35.1% | [3] 57.9% | [4] 37.7%
inactive: [5] -58.8% | [6] 19.4%

CCCC(=O)NC(c1ccc(Cl)cc1Cl)c1ccc2cccnc2c1O (stereo not drawn)
active: [4] 48%
inactive: [1] 34.5% | [2] 28.6% | [3] 45.7% | [5] 0.83% | [6] 17.2%

O=C(CCCN1C(=O)/C(=C/c2ccccc2Cl)SC1=S)NNC(=O)c1ccncc1
active: [5] 40.6% | [6] 65.4%
inactive: [1] 14.7% | [2] 8.23% | [3] 10.8% | [4] 10.8%

Cc1cc(Sc2nnc(/N=C/N(C)C)s2)c2ccccc2n1
inactive: [1] 9.12% | [3] 2.4% | [5] -8.53% | [6] 24.6%
active: [2] 40.5% | [4] 33.8%

C=CCC1(CC=C)CCCN1C(=O)c1cc(COc2ccc(-n3cncn3)cc2)on1
inactive: [1] 5.51% | [7] -1.01%
active: [2] 30.2% | [9] 97.4% | [10] 86.5% | [8] 49.6%

O=C(Nc1sc2c(c1C(=O)O)CCCCC2)c1ccccc1
active: [12] 57% | [13] 59% | [14] 53.1%
inactive: [1] -1.12% | [2] 24.2% | [11] 1.22%

Cc1ccc2c(c1C)-c1c(ccc(C)c1C)C(=O)C2=O
active: [1] 58% | [2] 34.3% | [11] 64.4% | [12] 72% | [13] 80.5% | [14] 73.8%

Cc1ccc(C(=O)Nc2sc3c(c2C(=O)O)CCCC3)o1
active: [2] 40% | [11] 32.5% | [12] 75.9% | [13] 78.6% | [14] 61.7%
inactive: [1] 17.1%

c1ccc(-c2csc3ncnc(NCC4COc5ccccc5O4)c23)cc1 (stereo not drawn)
inactive: [1] 8.5%
active: [2] 53% | [11] 34.8% | [12] 57.8% | [13] 62.5% | [14] 60.4%

CC(C)(C)Nc1nc(-c2ccccn2)nc2ccccc12
active: [2] 43.1% | [9] 99.2% | [11] 69.1% | [12] 85.6% | [13] 84.7% | [14] 63.9%
inactive: [1] 35% | [10] 49.7%

CCOc1ccc(-c2c[n+]3c(n2-c2ccccc2)CCCCC3)cc1
active: [2] 43.8% | [12] 94.5% | [13] 69.1% | [14] 66.9%
inactive: [1] 28.4% | [11] 22.6%

CN(c1ccccc1)S(=O)(=O)c1cccc(C(=O)OCC(=O)Nc2ccc(C(N)=O)cc2)c1
inactive: [1] 6.76% | [2] -5.87% | [11] 16.5% | [12] 1.26% | [13] 10% | [14] -16.3%

CCOc1cc(/C=C2\CCC/C(=C\c3cc(Cl)c(O)c(OCC)c3)C2=O)cc(Cl)c1O
active: [1] 43.9% | [12] 47.7% | [13] 61.1% | [14] 46.4%
inactive: [2] 21.8% | [11] 11.2%

NC(=O)c1sc2nc3c(c(-c4ccccc4)c2c1N)CCC3
active: [1] 77.1% | [2] 54.8% | [3] 72.8% | [4] 49.3% | [6] 51% | [7] 18.6%
inactive: [5] 12.9% | [8] 31.9%

c1cnc2c(c1)ccc1cccnc12
inactive: [1] 42.2%
active: [2] 31.6% | [11] 70.5% and 77.1% | [12] 104% | [13] 59.1% and 70.5% | [14] 50.6% and 74.9%

O=[N+]([O-])c1ccc(O)c(/C=N/Nc2nc3ccccc3[nH]2)c1
active: [1] 64% | [2] 62.7% | [11] 80.6% | [12] 97.5% | [13] 84.3% | [14] 83%

CCC(C)Nc1nc(-c2ccccn2)nc2ccccc12 (stereo not drawn)
inactive: [1] 3.88% | [2] 11.9%
active: [11] 45.6% | [12] 67.2% | [13] 78.3% | [14] 42.9%

O=C(Nc1ccc(S(=O)(=O)Nc2ccccc2)cc1)c1ccc(CN2CCOCC2)cc1
active: [2] 36% | [12] 56.4% | [13] 57.4% | [14] 57.6%
inactive: [1] 9.71% | [11] 21.8%

O=c1oc2ccccc2cc1-c1cn(-c2ccccc2)c(=S)[nH]1
inactive: [1] 11% | [2] 23.1% | [3] -68.1% | [4] -22.7%
active: [7] 46.9% | [8] 60.8%

CC(=O)c1cn(CC(=O)Nc2ccc(C)cc2C)c2ccccc12
inactive: [1] 11.1% | [2] 28.2% | [11] 11.3%
active: [12] 71.5% | [13] 64.5% | [14] 47.4%

COc1ccc(-n2c(-c3ccc(Br)cc3)c[n+]3c2CCc2ccccc2-3)cc1
active: [2] 36.3% | [12] 96.4% | [13] 65% | [14] 73%
inactive: [1] 32.4% | [11] 22.1%

Cc1ccc(NC(=O)c2cc(Cl)ccc2[N+](=O)[O-])cc1C
inactive: [1] 27.3% | [2] 18.5% | [11] 16.6% | [12] 36.5% | [13] 34.6% | [14] 19.6%

COc1cc2c(c(OC)c1OC)-c1ccc(SC)c(=O)cc1C(NC=O)CC2 (stereo not drawn)
inactive: [2] 15.7%
active: [1] 44.5% | [11] 67% | [12] 65.8% | [13] 69.7% | [14] 54.5%

Cc1ccc(C(=O)Nc2sc3c(c2C(=O)O)CCC(C)C3)o1 (stereo not drawn)
active: [2] 68.3% | [11] 53.4% | [12] 89.5% | [13] 85.8% | [14] 77%
inactive: [1] 28%

O=C(OC12CC3CC(CC(C3)C1)C2)c1ccc(NCc2cc(O)ccc2O)cc1
inactive: [10] 18.6%
active: [1] 89.3% | [2] 59.6% | [9] 78.1% | [11] 66.5% | [12] 82.9% | [13] 80.2% | [14] 86% | [5] 95.5% | [6] 96.4% | [7] 79.4% | [8] 103%

CC(=O)Nc1ccc(-c2csc(NC(=O)Nc3ccccc3)n2)cc1
inactive: [1] 4.6% | [2] -0.97% | [3] -38.2% | [4] -3.98% | [7] -18.8% | [8] 35.7%

O=S(=O)(NCC1CCCO1)c1ccc(-c2ccc(S(=O)(=O)NCC3CCCO3)cc2)cc1 (stereo not drawn)
active: [2] 41.9% | [12] 69.5% | [13] 61.2% | [14] 56.7%
inactive: [1] 9.93% | [11] 24.6%

Cc1sc(NC(=O)c2ccco2)c(C(c2cccnc2)N2CCN(c3ccc(F)cc3)CC2)c1C (stereo not drawn)
inactive: [1] 19.5% | [11] 24.4%
active: [2] 31.9% | [12] 61.9% | [13] 60.2% | [14] 53.9%

Cc1cc(Br)c(OCc2ccc(C(=O)N/N=C/c3ccc[nH]3)cc2)c(Br)c1
active: [1] 51.8% | [2] 71.7% | [11] 76.5% | [12] 101% | [13] 88.5% | [14] 85.5%
